Test results from PubChem BioAssay (Tox21).
Unmarked numbers belong to inactive results. Records with an inconclusive call do not appear. A call without a number means that no potency is given here. Activity calls are given as the source filed them. Unless noted, calls come from the whole dose curve; as a rule, active = well fitted curve in the direction sought with a large enough effect in the repeat runs; inconclusive = weak or mixed curves; inactive = no such curve, though single readings can be large; an effect the other way counts as inactive or inconclusive.

Columns and labels:
[1] = qHTS assay for small molecule agonists of the p53 signaling pathway (AID 651631; calls by dose curve; note: nearly all actives have a fitted effect of over 15% in size)
Summary of the method: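 p53RE-bla HCT-116 cells; compounds 16 h, 37 °C; LiveBLAzer B/G FRET substrate 2 h RT; fluorescence intensity read-out, qHTS format.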

[2] = qHTS assay for small molecules that induce genotoxicity in human embryonic kidney cells expressing luciferase-tagged ATAD5 (AID 651632); note: nearly all actives have a fitted effect of over 15% in size
Summary of the method: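 Luminescence read-out: after 16 hr compound exposure at 37C, ATAD5-luciferase HEK293T cells received Amplite, 30 min RT, then CCD imaging. A rise in signal marks genotoxic stress.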

[3] = qHTS assay for small molecule agonists of the p53 signaling pathway - cell viability (AID 651633; calls by dose curve;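 note: p53RE-bla HCT reporter cells with a stable beta-lactamase p53 reporter; series mostly up to about 83 µM; nearly all actives have a fitted effect of over 30% in size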)
Summary of the method: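 p53RE-bla cells were treated with compound for 16 hours at 37 C. Cytotoxicity was then measured as CellTiter-Glo luminescence after 30 min at room temperature.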

[4] = qHTS assay for small molecules that induce genotoxicity in human embryonic kidney cells expressing luciferase-tagged ATAD5 - cell viability (AID 651634; calls by dose curve; note: nearly all actives have a fitted effect of over 25% in size)
Summary of the method: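 HEK293T ATAD5-luc cells, 2,000/well; compound 15.5 hr, 37C/5% CO2; CellTiter-Fluor 30 min, 37C; fluorescence read.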

[5] = qHTS assay for small molecule disruptors of the mitochondrial membrane potential - cell viability (AID 720634; calls by dose curve;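 note: human HepG2 liver cancer cells; series mostly up to about 83 µM; nearly all actives have a fitted effect of over 20% in size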)
Summary of the method: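 Luminescence from CellTiter-Glo (ATP content) gave viability in HepG2 cells, read in the same wells as the MMP dye assay after 1 hr compound exposure at 37 C.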

[6] = qHTS assay to test for compound auto fluorescence at 590 nm (red) in HepG2 cells (AID 720674)
Summary of the method: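 HepG2 cells, 2,000 per well in MEM with 10% FBS, attached overnight at 37 C, then got 23 nL compound or DMSO. After 1 hr at 37 C, 5% CO2, red fluorescence was read at 540/590 nm against Rose Bengal sodium as reference.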

[7] = qHTS assay to test for compound auto fluorescence at 535 nm (green) in HepG2 cells (AID 720675)
[8] = qHTS assay to test for compound auto fluorescence at 460 nm (blue) in HEK293 cells (AID 720678); note: potency is the fitted concentration of half-maximal effect
Summary of the method: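 HEK293 cells (2,000 per well, medium with 10% dialyzed FBS) attached for 4-5 hr at 37C, then received compound and stood overnight at 37C, 5% CO2. Blue fluorescence was read at Ex/Em 405/460 nm and expressed relative to triamterene.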

[9] = qHTS assay to test for compound auto fluorescence at 590 nm (red) in HEK293 cells (AID 720679)
Summary of the method: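 HEK293 cells (2,000/well, medium with 10% dialyzed FBS) attached for 4-5 hr at 37C, received 23 nL compound and were incubated overnight at 37C, 5% CO2. Red fluorescence was then read at 540/590nm Ex/Em, referenced to Rose Bengal sodium.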

[10] = qHTS assay for small molecule disruptors of the mitochondrial membrane potential (AID 720635); note: potency is the fitted concentration of half-maximal effect
Summary of the method: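 HepG2 cells exposed to compound 1 hr at 37C, then Mito-MPS dye 30 min. Ratio read of aggregate (540/590 nm) versus monomer (490/535 nm) fluorescence.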
Tags give direction and shape of the fitted curve or compound fluorescence and quenching.

Structure (SMILES)	Potency [1]	Potency [2]	Potency [3]	Potency [4]	Potency [5]	outcome [6]	outcome [7]	Potency [8]	outcome [9]	Potency [10]	fluorescence, relative to Rose Bengal [6]	fluorescence, % of fluorescein control [7]	fluorescence, % of triamterene [8]	fluorescence, % of fluorescent control [9]
CCCC(=O)OCc1ccccc1	inactive	inactive	inactive	inactive	inactive	inactive	inactive	inactive	inactive					
CCOC(=O)CC(O)(CC(=O)OCC)C(=O)OCC	inactive	inactive	inactive	inactive		inactive	inactive	inactive	inactive					
Cc1ccc(NC(=O)c2ccc(CN3CCN(C)CC3)cc2)cc1Nc1nccc(-c2cccnc2)n1	inactive	inactive	inactive		inactive	inactive	inactive	inactive	inactive	2.11 µM (active)				
O=C(O)c1cccnc1Nc1cccc(C(F)(F)F)c1		inactive	inactive	inactive	inactive	inactive	inactive	inactive	inactive	11.9 µM (active)				
CC(C)(C(=O)O)c1ccc(C(O)CCCN2CCC(C(O)(c3ccccc3)c3ccccc3)CC2)cc1 (stereo unspecified)		inactive	inactive	inactive	inactive	inactive	inactive	inactive	inactive	inactive				
O=c1c2ccccc2oc2ccccc12		inactive	inactive	inactive	inactive	inactive	inactive	inactive	inactive	inactive				
CCCCCCCCCCCCSCCOCCO		inactive	inactive	inactive	inactive	inactive	inactive	inactive	inactive	inactive				
COC(=O)c1cc(Cl)ccc1[N+](=O)[O-]		inactive	inactive	inactive	inactive	inactive	inactive	inactive	inactive	inactive				
O=[N+]([O-])c1ccc(Cl)cc1Cl		inactive	inactive	inactive	inactive	inactive	inactive	inactive	inactive	inactive				
NC(=O)c1cc[n+](CC2=C(C(=O)[O-])N3C(=O)[C@@H](NC(=O)Cc4cccs4)[C@H]3SC2)cc1		inactive	inactive	inactive	inactive					inactive	-0.33% [at 18.6 µM]	-0.0242% [at 18.6 µM]	0.803% [at 18.6 µM]	0.0624% [at 18.6 µM]
NC(=O)c1ccccc1		inactive	inactive	inactive	inactive	inactive	inactive	inactive	inactive	inactive				
CC(COc1ccccc1)NC(C)C(O)c1ccc(O)cc1 (stereo unspecified)		inactive	inactive	inactive	inactive					inactive	-0.283% [at 18.6 µM]	-0.086% [at 18.6 µM]	-0.0294% [at 18.6 µM]	-0.22% [at 18.6 µM]
C=C[Si](OCC)(OCC)OCC	inactive		inactive	inactive	inactive	inactive	inactive	inactive	inactive					
CCCc1ccc(OC)cc1		inactive	inactive	inactive	inactive	inactive	inactive	inactive	inactive	inactive				
CC(=O)OCC(=O)[C@@]1(O)CC[C@H]2[C@@H]3CCC4=CC(=O)C=C[C@]4(C)[C@@]3(F)[C@@H](O)C[C@@]21C		inactive	inactive	inactive	inactive						-0.399% [at 18.6 µM]	0.0333% [at 18.6 µM]	0.0056% [at 18.6 µM]	0.478% [at 18.6 µM]
C=CC(=O)OCCCCCCCCCC		inactive	inactive	inactive	inactive	inactive	inactive	inactive	inactive	inactive				
CCOCCn1c(N2CCCN(C)CC2)nc2ccccc21		inactive	inactive	inactive	inactive	inactive	inactive	inactive	inactive	inactive				
CC(=O)Oc1cccc2c1C(=O)c1c(OC(C)=O)cc(C(=O)O)cc1C2=O		inactive	inactive	inactive	inactive	inactive	inactive	inactive	inactive	13.3 µM (active)				
CCCCCCCCC(=O)OCC(C)OC(=O)CCCCCCCC (stereo unspecified)		inactive	inactive	inactive	inactive	inactive	inactive	inactive	inactive	inactive				
CCC[Si](OC)(OC)OC		inactive	inactive	inactive	inactive	inactive	inactive	inactive	inactive	inactive				
CC1(C)CC(O)CC(C)(C)N1[O]		inactive	inactive	inactive	inactive	inactive	inactive	inactive	inactive					
Cc1c(-c2cccnc2)c2ccccc2n1CCCCC(=O)O		inactive	inactive	inactive	inactive	inactive	inactive	inactive	inactive					
CCC(C)C1N=C(C)C(C)S1 (stereo unspecified)		inactive	inactive	inactive	inactive	inactive	inactive	inactive	inactive	inactive				
CC[C@H](NC(C)C)[C@H](O)c1ccc(O)c2[nH]c(=O)ccc12		inactive	inactive	inactive	inactive	inactive	inactive	11.2 µM [fluorescent] (active)	inactive	inactive				
